In PubChem BioAssay AID1508625 (Wald Lab, School of Medicine, Case Western Reserve …, 2021):

Experiment: enhancers of NK cell killing of ovarian tumor cells, primary screen, imaging, OVCAR3, primary NK cells, calcein-AM imaging (AID 1508625);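 also: compound given to NK cells 16 h before adding targets at 1.5 to 1 ratio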
Conditions: OVCAR3 lysis by primary NK cells, at 5 µM; z-score: measured here: robust Z-score, single-point normalisation

SMILES | corrected activity, negative = more killing | z-score
O=C(CCCn1c(=S)[nH]c2cc3c(cc2c1=O)OCO3)NC1CC1 | -7.46% | -1.98
Cc1ccc(NC(=O)CCNC(=O)Cn2cnc3ccccc3c2=O)c(Br)c1 | -0.469% | -0.149
O=[N+]([O-])c1ccc(OCCCN2CCNCC2)cc1 | -3.62% | -2.02
Cc1ccc(OCCNC2CCCC2)c(C)c1 | 0.166% | 0.0921
Cc1cc2oc(=O)c3c(c2c2occ(-c4ccc(Br)cc4)c12)CCC3 | -4.94% | -1.48
O=[N+]([O-])c1ccc(Nc2ncnc3ccccc23)cc1 | -1.89% | -1.01
CCOC(=O)c1sc(N2C(=O)C(=O)C(=C(O)c3ccccc3)C2c2ccc(C(C)(C)C)cc2)nc1C (configuration not stated) | -1.11% | -0.48
Cc1c(C(=O)NCCc2ccccc2)oc2ccc(S(=O)(=O)N3CCCC3)cc12 | -4.9% | -1.22
CNC(=O)C(C)Oc1cccc(Cl)c1 (configuration not stated) | -2.63% | -1.46
CCOC(=O)c1c(N)sc(C(=O)Nc2cc(C)ccc2C)c1C | -5.05% | -1.57
COc1ccc(-c2nocc2C(N)=O)cc1OC | -3.72% | -1.63
Clc1cccc(N2CCN(Cc3cn4c(-c5cccc(Br)c5)nnc4s3)CC2)c1 | -6.72% | -1.91
COc1cccc(N2CCN(C(=O)Nc3ccc(F)cc3)CC2)c1 | -2.57% | -1.43
O=C(COc1ccc(Br)cc1)NCc1ccco1 | -0.415% | -0.147
O=C(CNC(=O)OCc1ccccc1)Oc1cc2oc(=O)c3c(c2cc1Cl)CCC3 | -2.23% | -0.829
CCOc1ccc(NC(=O)Cn2c(=O)n(CCc3ccccc3)c(=O)c3c4c(sc32)CCCC4)cc1 | -8.33% | -2.36
